SMILES strings stand for the structures. The campaign covered roughly 310,000 compounds. About 11,000 (3.5%) were called active. Another 8% or so got no clear call; they are omitted. Only a selection was taken, and actives are over-represented in it overall. Unmarked numbers belong to inactive results. The call rests on the fitted dose curve; in most records, active means well fitted inhibition curve with a large enough effect; inconclusive means small, poorly fitted or top-dose-only effect, or effect the other way; inactive means flat fitted curve, though single readings scatter.
On the % scale 0 is the no-effect control and ±100 the full control effect; potency means the concentration at half of the fitted maximal effect.

This experiment can be described thus: VP16 counterscreen qHTS for inhibitors of ROR gamma transcriptional activity.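 Further: Gal4-VP16 expression switched on by copper sulfate through the metallothionein promoter; nearly all actives have a fitted effect of over 50% in size.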 The settings on record: Drosophila S2 Gal4-VP16 UAS-luciferase, luminescence, 20 h; series mostly up to 53.6 µM; activity, negative = inhibition: at the top concentration. Background: A counterscreen serves to expose hits that act by an unwanted route or on another target.
In the case of `O=C(Cc1ccccc1)NCc1ccc(F)cc1`, the “activity, negative = inhibition” value is 2.04%.

As for `COc1ccc(C(=O)NCCn2nc(C)cc2C)cc1OC1CCN(C(C)=O)CC1`, the “activity, negative = inhibition” value was 2.18%.

With `COc1ccccc1CN1CCNC(=O)C1CC(=O)N(C)CC1CCOCC1` (centres undefined), the “activity, negative = inhibition” value is -6.75%.

Consider `CCOc1ccc(C)cc1S(=O)(=O)NC1CCCCCC1`, for which the “activity, negative = inhibition” value was 23.3%.

`COc1cccc(/C=C2\Sc3ccc(C(=O)NCC4CCCO4)cc3N(C)C2=O)c1` (centres undefined): the “activity, negative = inhibition” value was 6.5%.

For `COc1ccc(NC(=O)C(C)N2c3cccc4cccc(c34)S2(=O)=O)c(OC)c1` (centres undefined), the “activity, negative = inhibition” value was -5.36%.

Turning to `Cc1cccc(OCCC(=O)Nc2ccccc2C(N)=O)c1`, the “activity, negative = inhibition” value was 1.04%.

For the compound `C=C1C(=O)C23C(O)C1CCC2[C@]12COC3(O)C(O)C1C(C)(C)CC[C@H]2O` (some centres undefined), the Potency is 2.51 µM (active).

Regarding `COc1cc(/C=N/O)ccc1OCc1ccc([N+](=O)[O-])cc1`, the “activity, negative = inhibition” value is -14.8%.

As for `COc1ccc(OC)c(C(=O)CSc2nnc(-c3cccs3)o2)c1`, the Potency is 15.8 µM (active).

Turning to `Cn1c(NC(=O)c2ccccc2)nc2ccccc21`, the Potency was 1.26 µM (active).

For `Cc1cccc(NC(=O)c2nc(S(=O)(=O)Cc3ccccc3)ncc2Cl)c1`, the Potency is 4.47 µM (active).

In the case of `Cc1ccc(-c2ccnc3[nH]n(-c4ccccc4)c(=O)c23)cc1`, the “activity, negative = inhibition” value was -8.24%.

Consider `Cc1ccc(SCC(=O)Nc2ncc(C)s2)cc1`, for which the “activity, negative = inhibition” value is -15%.

On to `CSc1nc2ccc(S(=O)(=O)N3CCc4ccccc43)cc2s1`, for which the “activity, negative = inhibition” value is -40.6%.

Take `CCOC(=O)c1c(-c2ccc(C)cc2)csc1/N=C(\C)C1=C(O)c2ccccc2C1=O`: the “activity, negative = inhibition” value was 3.7%.

As for `COC(=O)Cc1ccc(Oc2ncc(C(F)(F)F)cc2Cl)cc1`, the “activity, negative = inhibition” value is 5.94%.

With `CCN(CC)S(=O)(=O)c1ccc(C(=O)N2CCN(C3=NS(=O)(=O)c4ccccc43)CC2)cc1`, the “activity, negative = inhibition” value was -3.34%.

As for `COc1ccc(C=C(C#N)C#N)c(CSc2ccccn2)c1`, the Potency is 15.8 µM (active).

Turning to `CCCCN1CCNC1=S`, the “activity, negative = inhibition” value is -7.57%.

In the case of `Cc1cc(C)cc(NC(=O)C2CCCN2S(=O)(=O)c2cccc3cccnc23)c1` (centres undefined), the “activity, negative = inhibition” value is 0.608%.

As to `COc1ccc(CN2CC(C(=O)NC3CCCCC3)CC2=O)cc1` (centres undefined), the “activity, negative = inhibition” value was -2.51%.

Take `COc1ccc(NC(=S)NCCN2CCC(C)CC2)cc1`: the “activity, negative = inhibition” value is -17.1%.

Turning to `CC(C)CC(=O)NC(=S)NCc1ccccc1`, the Potency is 10 µM (active).

Turning to `COc1ccc(CN2CN(C(C)C)CSC2=S)cc1`, the “activity, negative = inhibition” value was 5.57%.

`C=C(C)CNC(=S)/N=c1\scc(C)n1CC`: the Potency was 8.91 µM (active).

Regarding `CCCCNC(=O)C(=O)c1ccccc1NC(C)=O`, the “activity, negative = inhibition” value was -3.25%.

As to `COc1ccc(/C=N/NS(=O)(=O)c2ccc(NC(C)=O)cc2)cc1`, the “activity, negative = inhibition” value was 2.73%.

Take `O=C(Cc1cccs1)Nc1nnc(C2CC2)s1`: the “activity, negative = inhibition” value is 1.44%.

Take `COc1ccc(CCNC(=S)NC(=O)/C=C/c2ccc(C)cc2)cc1OC`: the Potency is 10 µM (active).

For `CC(C)c1nc(SCC(=O)Nc2cccc(C(=O)O)c2)c2c3c(sc2n1)CCCC3`, the “activity, negative = inhibition” value is 13%.

Turning to `CC1=NN(C(=O)c2ccc(Br)cc2)C(O)(c2ccccc2)C1` (centres undefined), the activity, negative = inhibition is -2.82% [at 10 µM].

As for `COC(=O)C(C)Sc1nc2c(c(=O)n(C)c(=O)n2C)n1Cc1cccc(C)c1` (centres undefined), the “activity, negative = inhibition” value is -9.29%.

Consider `O=c1c(-c2cccc(Cl)c2)c[nH]n1-c1ccccc1`, for which the “activity, negative = inhibition” value was 5.03%.

For the compound `C/C(=N/OC(=O)c1ccc(Br)cc1)c1ccc(C)cc1`, the “activity, negative = inhibition” value is -11%.

As to `Cc1nc2ccccc2nc1N/N=C/c1ccc(O)cc1O`, the Potency was 15.8 µM (active).

Take `Cc1ccc(NC(=O)Nc2cccnc2)cc1`: the “activity, negative = inhibition” value was -10.8%.

For `CCC(=C/c1sc2ccc3ccccc3c2[n+]1C)/C=C1\Sc2ccc3ccccc3c2N1C`, the Potency was 1 µM (active).

Take `FC(F)(F)C1CCCN(c2nsc3ccccc23)C1` (centres undefined): the Potency is 28.2 µM (active).

Take `CN(C)CCCN(C(=O)c1ccc(S(=O)(=O)N2CCCCCC2)cc1)c1nc2ccc(Br)cc2s1`: the Potency was 17.8 µM (active).

`CS(=O)(=O)N1CCN(CC(=O)NC2CCCC2)CC1`: the “activity, negative = inhibition” value was -4.75%.

Take `N=c1oc2ccccc2cc1C(=O)NCc1ccccc1`: the “activity, negative = inhibition” value was 26.3%.

For the compound `CC(C)(O)C#Cc1ccc(CN2CCC(CO)(CCc3ccccc3)CC2)cc1`, the “activity, negative = inhibition” value was -11%.

For the compound `O=C(Nc1ccnc(-c2ccncc2)n1)c1cccs1`, the “activity, negative = inhibition” value was -9.29%.

Take `CCN1CCc2c(C#N)c(NCc3ccccc3)nc(NCCO)c2C1`: the “activity, negative = inhibition” value is 3.4%.

With `Cc1nn(C)c(Cl)c1CN1CCC(Oc2ccc(C(=O)N3CCCC3)cc2)CC1`, the “activity, negative = inhibition” value is 1.32%.

`CN(CCc1ccccn1)C(=O)c1ccc(OC2CCN(CCc3ccccc3)CC2)cc1`: the “activity, negative = inhibition” value is 2.42%.

With `O=S(=O)(c1ccc(Cl)cc1)c1nc(-c2ccco2)oc1N1CCCCC1`, the “activity, negative = inhibition” value was -7.28%.

Turning to `COc1ccc(C(=O)NC2CC(C)(C)Cc3c2cnn3-c2ccccc2C)o1` (centres undefined), the “activity, negative = inhibition” value was 1.14%.

As to `COc1ccc(-c2nn(-c3ccccc3)cc2C(=O)Nc2nc(CC(C)=O)ns2)cc1`, the Potency is 12.6 µM (active).

Take `CCn1c(O)c(N=NC2=NC(=O)CS2)c2cc(C)ccc21`: the Potency was 12.6 µM (active).

Consider `COCCCNC(=S)NNC(=O)C(O)(c1ccccc1)c1ccccc1`, for which the “activity, negative = inhibition” value was 5.88%.

On to `Cn1c(=O)c(=O)n(C)c2cc(S(=O)(=O)CCC(=O)N3CCCCC3)ccc21`, for which the “activity, negative = inhibition” value is -5.3%.

In the case of `Cc1cccc(NC(=O)COC(=O)CCc2ccccc2)c1C`, the “activity, negative = inhibition” value was -0.134%.

Consider `CSCCC(NS(=O)(=O)c1ccccc1F)C(=O)N1CC=C(c2ccccc2)CC1` (centres undefined), for which the “activity, negative = inhibition” value is -0.385%.

For `COC(=O)c1cccc(N(CC(=O)NCC2CCCO2)C(=O)CCC(=O)Nc2cc(C)on2)c1` (centres undefined), the “activity, negative = inhibition” value was 3.36%.

Take `O=C(Nc1ccccc1F)c1ccc2c(c1)OCO2`: the “activity, negative = inhibition” value is -8.17%.

For `CC(C)c1nc2cc(C(=O)NC(C)c3cnn(C)c3)ccc2o1` (centres undefined), the “activity, negative = inhibition” value was 25.6%.

Take `Cc1nc2ccccc2n1CC(=O)N/N=C/c1cccnc1`: the “activity, negative = inhibition” value is 3.63%.

Consider `CN1CCN(C(=O)C(=O)c2cn(CC(=O)N3CCCC3)c3ccccc23)CC1`, for which the “activity, negative = inhibition” value is -3.11%.

Consider `CCOc1cc2[nH]c(=S)n(Cc3ccc(C(=O)N4CCN(C)CC4)cc3)c(=O)c2cc1OCC`, for which the “activity, negative = inhibition” value is -12.6%.

Regarding `CC(Oc1cccc(Cl)c1)C(=O)NC1CC(C)(C)NC(C)(C)C1` (centres undefined), the “activity, negative = inhibition” value is -0.763%.

Regarding `Cc1cc(C)c2nc(N(CCN(C)C)C(=O)/C=C/c3cccs3)sc2c1`, the “activity, negative = inhibition” value is -16.5%.

Take `Cc1ccc(/C=C2\CCn3c2nc2cc(C(=O)O)ccc2c3=O)c(C)c1`: the “activity, negative = inhibition” value was 5.94%.

As to `CCOC(=O)c1ccccc1NC(=O)CSc1nc2ccccc2c(=O)[nH]1`, the “activity, negative = inhibition” value was -8.12%.

Consider `CCn1c(=O)c2ccccc2n(CC(=O)N2CCCc3ccccc32)c1=O`, for which the “activity, negative = inhibition” value is -5.13%.

For `Cc1ccc(Nc2ncnc3c2cnn3C)c(C)c1`, the “activity, negative = inhibition” value is -3.95%.

Turning to `C=CCNC(=S)N/N=C/c1ccc(OCc2ccccc2)cc1`, the “activity, negative = inhibition” value is 11.6%.

With `CC(=O)c1ccc(N2CCN(C(=O)C3CCN(S(=O)(=O)c4ccc5c(c4)CC(C)N5C(=O)C4CC4)CC3)CC2)cc1` (centres undefined), the “activity, negative = inhibition” value was -8.05%.
